Results published in PubChem BioAssay (NCI).
This is part of a sample that, as a whole, favours compounds with a hit. Of some 79,000 tested, about 15% had one in any assay. The source made the active and inactive calls. Cut-off read from the data, not from the text of the source: active = growth inhibition above about 70%; inactive = the rest.

Tests used:
[1] = NCI Yeast Anticancer Drug Screen. Data for the rad52 strain (AID 147);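 note: 0% = growth of vehicle-treated control cultures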; settings: S. cerevisiae rad52 mutant growth inhibition, hits give high values
Procedure, shortened: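 Yeast strain carrying a DNA damage repair alteration was exposed to test compounds. Growth inhibition was measured relative to vehicle-treated controls.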

[2] = NCI Yeast Anticancer Drug Screen. Data for the wt1 strain (AID 149);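 note: 0% = growth of vehicle-treated wt1 cultures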; settings: S. cerevisiae wt1 strain (SPY 50644) growth inhibition, hits give high values
Procedure, shortened: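 Using yeast strain wt1, compound-induced growth inhibition was determined against vehicle-treated cultures.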

[3] = NCI Yeast Anticancer Drug Screen. Data for the rad50EPP+ strain (AID 151);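 note: 0% = growth of vehicle-treated control cultures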; settings: S. cerevisiae rad50 mutant strain, hits give high values
Procedure, shortened: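 Yeast strain carrying rad50 alteration (rad50EPP+) exposed to compounds; growth inhibition measured relative to vehicle-treated controls.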

[4] = NCI Yeast Anticancer Drug Screen. Data for the mgt1 strain (AID 153); settings: S. cerevisiae mgt1 mutant growth inhibition, hits give high values
Procedure, shortened: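 Yeast mgt1 strain (DNA repair/cell-cycle alteration panel) exposed to compounds; growth inhibition measured relative to vehicle-treated controls.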

[5] = NCI Yeast Anticancer Drug Screen. Data for the rad50 strain (AID 155);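 note: 0% = growth of vehicle-only cultures of the same strain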; settings: S. cerevisiae rad50 strain growth inhibition, hits give high values
Procedure, shortened: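 Relative growth inhibition (compound vs vehicle) was measured in yeast with a defined repair-gene alteration.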

[6] = NCI Yeast Anticancer Drug Screen. Data for the mec2-1 strain (AID 157); settings: S. cerevisiae mec2-1 strain, hits give high values
Procedure, shortened: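 mec2-1 yeast strain, carrying an alteration in DNA damage repair or cell cycle control, was exposed to compounds; growth inhibition was measured relative to vehicle-treated controls.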

[7] = NCI Yeast Anticancer Drug Screen. Data for the rad14 strain (AID 159);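 note: 0% = growth of vehicle-treated control cultures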; settings: S. cerevisiae rad14 strain growth inhibition, hits give high values
Procedure, shortened: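 Screen for anticancer potential: a yeast strain altered in DNA damage repair is grown with compound, and reduced growth is quantified against vehicle controls.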

[8] = NCI Yeast Anticancer Drug Screen. Data for the sgs1 mgt1 strain (AID 161);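 note: 0% = growth of cultures given vehicle only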; settings: S. cerevisiae sgs1 mgt1 strain, hits give high values
Procedure, shortened: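 Percent growth inhibition was derived by comparing compound-exposed mutant yeast with vehicle-exposed cultures. The strain carries alterations in DNA damage repair.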

[9] = NCI Yeast Anticancer Drug Screen. Data for the CLN2oe strain (AID 163);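 note: 0% = growth of vehicle-only control cultures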; settings: S. cerevisiae CLN2oe strain, hits give high values
Procedure, shortened: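 Yeast cells carrying a defined cell-cycle control alteration were exposed to test compounds. Growth inhibition was scored against vehicle-treated control cultures.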

[10] = NCI Yeast Anticancer Drug Screen. Data for the cln2 rad14 strain (AID 165);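 note: 0% = growth equal to vehicle treated cultures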; settings: S. cerevisiae cln2 rad14 strain, hits give high values
Procedure, shortened: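 Yeast carrying cln2 and rad14 alterations (cell cycle control and DNA damage repair) were exposed to compounds. Growth inhibition was measured against vehicle-treated controls.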

[11] = NCI Yeast Anticancer Drug Screen. Data for the bub3 strain (AID 167); settings: S. cerevisiae bub3 mutant strain, hits give high values
Procedure, shortened: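 Screening used yeast with an engineered genetic alteration affecting cell cycle control. Compound-exposed cultures were compared with vehicle cultures, and reduced growth was taken as inhibition.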

[12] = NCI Yeast Anticancer Drug Screen. Data for the wt2 strain (AID 169);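 note: 0% = growth of vehicle-treated yeast cultures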; settings: S. cerevisiae wt2 strain growth inhibition, hits give high values
Procedure, shortened: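 Yeast cells were exposed to test compounds, and growth inhibition was measured relative to vehicle-treated controls.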

[13] = NCI Yeast Anticancer Drug Screen. Data for the mlh1 strain (AID 171);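 note: 0% = growth of vehicle-treated control cultures of the same strain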; settings: S. cerevisiae mlh1 strain growth inhibition, hits give high values
Procedure, shortened: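 Yeast carrying a defined genetic alteration in DNA damage repair or cell cycle control were exposed to test compounds. Growth inhibition was measured relative to vehicle-treated controls.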

[14] = NCI Yeast Anticancer Drug Screen. Data for the sgs1 strain (AID 173);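 note: 0% = growth of vehicle-only control cultures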; settings: S. cerevisiae sgs1 mutant, hits give high values
Procedure, shortened: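 Yeast mutant strains carrying defined defects in DNA damage repair or cell cycle control were exposed to test compounds. Growth inhibition was scored against vehicle-treated controls.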

[15] = NCI Yeast Anticancer Drug Screen. Data for the mlh1 rad18 strain (AID 175); settings: S. cerevisiae mlh1 rad18 strain growth inhibition, hits give high values
Procedure, shortened: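 Growth inhibition of the yeast strain was measured after compound exposure and expressed relative to vehicle-treated controls. The strain carries defined defects in DNA damage repair.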

[16] = NCI Yeast Anticancer Drug Screen. Data for the rad18 strain (AID 177); settings: S. cerevisiae rad18 mutant growth inhibition, hits give high values
Procedure, shortened: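 Yeast carrying a defined DNA damage repair alteration were exposed to compounds. Growth inhibition was expressed relative to vehicle-treated controls.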

[17] = at 5.0 µM (retest, dose inferred, filed as 0.5)
[18] = at 50.0 µM (retest, dose inferred, filed as 5.0)

Measured: growth inhibition

Clc1cc(-c2ccccc2)nc2ccccc12
active: [1]; at 100.0 µM 75% | [2]; at 100.0 µM 71% | [3]; at 33.0 µM 77% | [3]; at 100.0 µM 90% | [4]; at 33.0 µM 80% | [4]; at 100.0 µM 97% | [5]; [18] 90% | [5]; at 50.0 µM 75.3% | [5]; at 100.0 µM 81% | [6]; [17] 77% | [6]; [18] 92% | [6]; at 100.0 µM 86% | [7]; at 100.0 µM 91% | [8]; [18] 88% | [10]; [18] 82% | [11]; [18] 93% | [11]; at 100.0 µM 93% | [12]; at 100.0 µM 86% | [13]; at 100.0 µM 95% | [14]; at 100.0 µM 82% | [15]; [18] 87% | [16]; at 100.0 µM 91%
inactive: [1]; at 1.2 µM 6% | [1]; at 3.7 µM -1% | [1]; at 11.0 µM 0% | [1]; at 33.0 µM 34% | [2]; at 1.2 µM -10% | [2]; at 3.7 µM -15% | [2]; at 11.0 µM -17% | [2]; at 33.0 µM 24% | [3]; at 1.2 µM 7% | [3]; at 3.7 µM 27% | [3]; at 11.0 µM 56% | [4]; at 1.2 µM 13% | [4]; at 3.7 µM 32% | [4]; at 11.0 µM 36% | [5]; at 1.2 µM 6% | [5]; at 3.7 µM 10% | [5]; [17] 68% | [5]; at 11.0 µM 2% | [5]; at 33.0 µM 36% | [6]; at 1.2 µM -18% | [6]; at 3.7 µM -8% | [6]; at 11.0 µM -14% | [6]; at 33.0 µM 33% | [6]; at 50.0 µM 44.4% | [7]; at 1.2 µM 1% | [7]; at 3.7 µM 2% | [7]; at 11.0 µM 1% | [7]; at 33.0 µM 46% | [8]; [17] -23% | [9]; at 1.2 µM 5% | [9]; at 3.7 µM 3% | [9]; at 11.0 µM -8% | [9]; at 33.0 µM 28% | [9]; at 100.0 µM 54% | [10]; [17] 40% | [11]; at 1.2 µM 11% | [11]; at 3.7 µM 23% | [11]; [17] 27% | [11]; at 11.0 µM 34% | [11]; at 33.0 µM 60% | [12]; at 1.2 µM -11% | [12]; at 3.7 µM -3% | [12]; at 11.0 µM 0% | [12]; at 33.0 µM 47% | [13]; at 1.2 µM 20% | [13]; at 3.7 µM 27% | [13]; at 11.0 µM 24% | [13]; at 33.0 µM 61% | [14]; at 1.2 µM -9% | [14]; at 3.7 µM -12% | [14]; at 11.0 µM -9% | [14]; at 33.0 µM 42% | [15]; [17] 47% | [15]; at 50.0 µM 31.4% | [16]; at 1.2 µM 16% | [16]; at 3.7 µM 9% | [16]; at 11.0 µM 25% | [16]; at 33.0 µM 59%

COc1ccc(N2CN(C)CSC2=S)cc1
inactive: [1]; at 1.2 µM -27% | [1]; at 3.7 µM -11% | [1]; at 11.0 µM -1% | [1]; at 33.0 µM 43% | [2]; at 1.2 µM -18% | [2]; at 3.7 µM -14% | [2]; at 11.0 µM -22% | [2]; at 33.0 µM -1% | [2]; at 100.0 µM 58% | [3]; at 1.2 µM -36% | [3]; at 3.7 µM 10% | [3]; at 11.0 µM 58% | [4]; at 1.2 µM -51% | [4]; at 3.7 µM -48% | [4]; at 11.0 µM -36% | [4]; at 33.0 µM -11% | [4]; at 100.0 µM 61% | [5]; at 1.2 µM -20% | [5]; at 3.7 µM 3% | [5]; [17] 61% | [5]; at 11.0 µM 25% | [5]; at 33.0 µM 63% | [5]; at 50.0 µM 10.6% | [6]; at 1.2 µM -17% | [6]; at 3.7 µM -29% | [6]; at 11.0 µM -22% | [6]; at 33.0 µM -2% | [6]; at 50.0 µM 8.85% | [7]; at 1.2 µM -24% | [7]; at 3.7 µM -22% | [7]; at 11.0 µM -21% | [7]; at 33.0 µM -11% | [7]; at 100.0 µM 40% | [8]; [17] -20% | [8]; [18] 59% | [9]; at 1.2 µM -23% | [9]; at 3.7 µM -23% | [9]; at 11.0 µM -39% | [9]; at 33.0 µM -9% | [9]; at 100.0 µM 24% | [10]; [17] 22% | [10]; [18] 59% | [11]; at 1.2 µM -12% | [11]; at 3.7 µM -11% | [11]; [17] 35% | [11]; at 11.0 µM -12% | [11]; at 33.0 µM 32% | [14]; at 1.2 µM -43% | [14]; at 3.7 µM -41% | [14]; at 11.0 µM -39% | [14]; at 33.0 µM 7% | [15]; [17] 51% | [15]; at 50.0 µM 56.4% | [16]; at 1.2 µM -67% | [16]; at 3.7 µM -64% | [16]; at 11.0 µM -53% | [16]; at 33.0 µM -41% | [16]; at 100.0 µM 52%
active: [1]; at 100.0 µM 72% | [3]; at 33.0 µM 81% | [3]; at 100.0 µM 90% | [5]; [18] 95% | [5]; at 100.0 µM 83% | [6]; [17] 73% | [6]; [18] 96% | [6]; at 100.0 µM 75% | [11]; [18] 83% | [11]; at 100.0 µM 73% | [14]; at 100.0 µM 71% | [15]; [18] 97%
